PubChem BioAssay AID504558 (Broad Institute, 2011)
Screen size: about 350,000 compounds; about 2,400 (0.69%) were called active. No stated cut-off is given here; in the data, active means inhibition above about 41%; inconclusive means no clear call, values can overlap the other calls; inactive means below that. The list comes from a sample in which actives are over-represented; it also holds similar structures and randomly drawn compounds.

Assay: EBV LMP1-driven NF-kappaB luciferase reporter inhibitors, primary screen, cell-based, luminescence, single point (AID 504558);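 further: 0% = neutral control wells and 100% = reference inhibitor control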
Settings: LMP1-induced NF-kappaB luciferase reporter cells, at 12.5 µM, hits give high values

inhibition, inactive:
COc1ccc(OCC(=O)N2CCN(C(=O)c3cccs3)CC2)cc1 -13.6%
Cc1nc2ccccn2c(=O)c1NC(=O)c1ccc(Br)o1 1.95%
CC1C(=O)N(Cc2cn(Cc3ccco3)nn2)CCS(=O)(=O)N1Cc1ccc(-c2cccc(CO)c2)cc1 (stereo unspecified) 4.76%
COc1ccc(NC(=O)C/C(C)=N/NC(=O)c2cnccn2)cc1Cl 0.411%
C[C@@H]1CN([C@H](C)CO)C(=O)CCCn2cc(nn2)CO[C@H]1CN(C)S(C)(=O)=O 1.59%
COc1ccc(C2=NOC(COC(=O)c3ccc4ccccc4n3)C2)cc1 (stereo unspecified) 3.2%
CCOc1ccc(S(=O)(=O)NCCC(=O)NNC(=O)c2ccc(F)cc2)cc1 -8.7%
O[C@H]1CN(Cc2cccs2)[C@@H](c2ccc(Cl)cc2)C[C@@H]1n1cc(C2CC2)nn1 -3.9%
Cc1cccc(C(=O)OCC(=O)Nc2sccc2C(N)=O)c1C -0.574%
CC1(C)CN(Cc2cccnc2)C(=O)[C@H]1CC(=O)Nc1ccc(Br)cc1 -4.33%
CC(CN1CCOCC1)OC(=O)c1ccc(Cl)cc1Cl (stereo unspecified) -3.67%
O=C1[C@H]2[C@@H](c3ccc(C(F)(F)F)cc3)N[C@]3(CCCN(Cc4ccc(Br)cc4)C3=O)[C@H]2C(=O)N1Cc1ccccc1 -24.7%
CCOc1cc(/C=N/NC(=O)c2ccncc2)cc(Br)c1O -1.49%
O=C(NCCOc1ccccc1)c1ccccc1F -2.63%
COCC(=O)N(C)C[C@H]1Oc2cc(Br)ccc2S(=O)(=O)N([C@H](C)CO)C[C@H]1C 0.42%
CN1CCN(c2ccncc2S(=O)(=O)N2CCCC2)CC1 -0.542%
CC(=O)Nc1c(-c2ccc(C)cc2)nc2ccc(Cl)cn12 6.02%
C/C(=N\Nc1nncc2ccccc12)c1ccc(Cl)c([N+](=O)[O-])c1 -18.4%
Cn1nc(N)c2ncc(C(Cl)(Cl)Cl)nc21 1.82%
Cc1cc(-n2nc(C)cc2C)n2ncc(-c3ccccc3)c2n1 -21%
CC(=O)N1c2ccc(S(=O)(=O)N3CCC(C(=O)N4CCN(c5ccccc5)CC4)CC3)cc2CC1C (stereo unspecified) 4.09%
Cn1ncc([N+](=O)[O-])c1C(=O)Nc1cc(Cl)ccc1Cl 1.05%
O=C(Nc1cccc2ccccc12)NC1CC1 -3.72%
O=C(N=C1SC2CS(=O)(=O)CC2N1Cc1ccccc1)c1ccccc1 (stereo unspecified) 1.35%
CNC(=S)Nc1ccc([N+](=O)[O-])cc1 -10.6%
O=C1CCC(=O)N1CCC(=O)N(C(=O)NC1CCCCC1)C1CCCCC1 -0.58%
CCCc1ccc(S(=O)(=O)N2CCN(C(=O)c3cc(C)on3)CC2)cc1 -4.88%
CCn1cc(C(=O)N2CCN(Cc3ccc4c(c3)OCO4)CC2)c2cc(OC)c(OC)cc2c1=O -0.487%
N=C1C(c2nc3ccccc3s2)=C(O)CN1NC(=O)c1ccc([N+](=O)[O-])cc1 -6.15%
N#CCCN(C(=S)Nc1ccc(Cl)c(Cl)c1)C1CCCCC1 -1.92%
COc1ccc(/C=C2\CCc3ccccc3C2=O)c(OC)c1OC -2.98%
COc1ccc(C(C)=O)cc1CSc1nc2nc(C)cc(C)n2n1 6.79%
NC(=O)C1(Nc2ccc(-c3ccccc3)cc2)CCCC1 0.238%
Cc1ccccc1-c1ccc2c(c1)O[C@@H](CN(C)Cc1ccc(C(=O)O)cc1)[C@@H](C)CN([C@H](C)CO)S2(=O)=O 1.79%
CCc1nc2c(=O)[nH]cnc2o1 1.63%
COc1cc(C(=O)OCCCN2CCOCC2)cc(OC)c1OC 1.26%
COC(=O)C(C)NC(=O)COc1ccc2ccccc2c1 (stereo unspecified) -5.65%
COc1ccccc1NC(=O)C(CC(=O)O)Cc1cc(C)cc(C)c1 (stereo unspecified) -13.3%
CC(C)c1cc(C(=O)N(C)C2CCCN(Cc3ccccc3F)C2)n(C)n1 (stereo unspecified) 3.75%
CCCn1c(N)c(C(=O)CSc2nnc(Cc3cccs3)n2C2CC2)c(=O)[nH]c1=O 0.699%
C/C(COc1ccccc1)=N\NC(=O)c1nnn(-c2nonc2N)c1-c1ccc(C)cc1 4.25%
COCCNC(=O)CSc1nc(N)c(NC(=O)c2ccco2)c(=O)[nH]1 2.34%
CCN1C[C@@H]2[C@@H]3C(=O)N(Cc4ccccc4)C(=O)[C@@H]3[C@](Cc3ccccc3)(C(=O)OC)N2C1=NC1CCCCC1 0.675%
Cc1cccc(NC(=O)COc2ccc(Br)cc2C)n1 -11.9%
Cn1nccc1C(=O)NC1CCCc2c1cnn2-c1ccccc1F (stereo unspecified) 28.4%
CC(C)C(C)NC(=O)COc1nc2ccccc2nc1N(C)C1CCCCC1 (stereo unspecified) -16%
O=C(CSCc1ccc(Br)cc1)Nc1ccc(S(=O)(=O)N2CCCCCC2)cc1 -7.38%
O=C(N/N=C/c1ccccc1O)C1CCCC1 0.696%
CCN1C(=O)[C@H]2[C@@H](c3ccc(C(F)(F)F)cc3)N[C@]3(CCCN(Cc4ccc(Br)cc4)C3=O)[C@H]2C1=O 33.7%
Cc1cc(C)nc(-n2nc(C)cc2NC(=O)c2ccc(F)cc2F)n1 -4.13%
O=C(Cn1ccc([N+](=O)[O-])n1)NCc1cccs1 -5.11%
COc1ncnc2c1ncn2CCCNCCN1CCOCC1 -1.37%
Cc1ccccc1C1=N/C(=C/c2cccnc2)C(=O)O1 3.85%
CCN(CC)C(=O)c1sc2nc(-c3ccccc3)ccc2c1N -15.3%
CC1=C(C(=O)N2CCOCC2)CC(CC(=O)NCC2CCCCC2)C(=O)N1Cc1ccc(F)cc1 (stereo unspecified) -0.637%
CCc1ccccc1OCC(=O)Nc1nnc(C2CC2)s1 -2.82%
Cc1ccc(-c2ccc(CN3C(C)C(=O)N(Cc4cn(CCC5OCCCO5)nn4)CCS3(=O)=O)cc2)cc1 (stereo unspecified) 3.6%
c1ccc(CNCc2ccc(CNCc3ccccc3)cc2)cc1 -5.41%
Nc1cccc(OCCCCCOc2cccc(N)c2)c1 -19.1%
COc1ccc(/C=C2\SC(=S)N(CCC(=O)N3CCOCC3)C2=O)cc1OC 9.24%
COCCCn1c(=O)/c(=C/c2ccccc2OC(C)C)s/c1=C(\C#N)C(=O)Nc1ccc(C(=O)O)cc1 4.37%
CCc1ccc(CN(C)C(=O)CCc2nnc(-c3ccc(-c4ccccc4)cc3)o2)nc1 5.34%
CC(OC(=O)c1ccc(NC(=O)CC#N)cc1)C(=O)Nc1ccc(S(=O)(=O)N2CCCC2)cc1 (stereo unspecified) -2.22%
COc1ccc(OC)c(/C=C/C(=O)OCC(=O)Nc2ccc3c(c2)OCCO3)c1 0.837%
Cc1cccc(S(=O)(=O)N(C)C[C@H]2OCc3cnnn3CCCC(=O)N([C@@H](C)CO)C[C@H]2C)c1 2.93%
CCOC(=O)c1cc(-c2sc(NC(=O)c3ccccc3)nc2C)n(-c2ccc(Br)cc2)n1 -16.6%
CCCNC(=O)C1CC(=O)N(c2ccc(OCc3ccccc3)cc2)C1 (stereo unspecified) -15.7%
O=C1c2ccccc2C(O)N1Cc1ccccc1Cl (stereo unspecified) -5.54%
CCOC(=O)C1CCN(C(=O)c2ccc3c(=O)n4nc(Nc5ccccc5CC)sc4nc3c2)CC1 0.7%
COc1ccc(OC(C)C(=O)Nc2cccnc2)cc1 (stereo unspecified) -0.732%

inhibition, active:
O=c1oc2ccccc2cc1-c1cn(-c2ccccc2)c(=S)[nH]1 73.5%
S=C(NN=Cc1ccccn1)Nc1ccccn1 76.3%
Oc1c(Cl)cc(Cl)c(Cl)c1Cc1c(O)c(Cl)cc(Cl)c1Cl 52.3%
NC(=O)C1(Nc2ccc([N+](=O)[O-])cc2)CCCC1 58.8%
CC[C@H]1CN2CCc3cc(OC)c(OC)cc3[C@@H]2C[C@@H]1C[C@H]1NCCc2cc(OC)c(OC)cc21 89.9%
CC(=NNC(=S)N1CCCCCC1)c1ccccn1 91.7%
COc1ccc(NC(=O)N2CCCC2C(=O)NCc2ccccc2Cl)cc1 (stereo unspecified) 86.6%
OCCCNc1nccc(-c2cc(Nc3cccc(Cl)c3)ncn2)n1 88.6%
Cc1cccc(-n2ncc(Cl)c(Cl)c2=O)c1 52.4%
O=C(CSc1ncnc2sccc12)N1CCN(C(=O)c2cccs2)CC1 69.5%
CC(=O)CC[C@@H](C)O[C@@H]1OC(C)[C@H](O)CC1O (stereo partly specified) 85.2%
COc1ccc(CS(=O)/C(Cl)=C(/Cl)C(=O)Nc2ccc(OC)nc2)cc1 (stereo unspecified) 85%
Oc1ccc(N2CCN(C(=S)NCc3ccccc3)CC2)cc1 50.7%
O=C1CCCN2N=C(SCC(=O)Nc3ccc(Br)cc3)SC2=N1 46.9%
CSc1nc(-c2ccccc2)nc(C(Cl)Cl)n1 85.7%
CC(C)OC(=O)c1ccc(NCc2cc(O)ccc2O)cc1Cl 72.4%
Cc1ccccc1-n1nc(C)c2cc(C(=O)NC3CC3)sc21 48.8%
Cc1ccc(-c2nnn(CC(=O)N(Cc3ccco3)C(C(=O)NC(C)(C)C)c3ccncc3)n2)o1 (stereo unspecified) 54.6%
O=C(C1=C[C@H](c2coc3ccccc3c2=O)C[C@H](OCc2ccc(CO)cc2)O1)N1CCN(Cc2ccccc2)CC1 72.5%
CSCCC(NC(=O)c1ccco1)C(=O)OCC(=O)Nc1ncc(Cl)c(C)c1Cl (stereo unspecified) 59.5%
COc1ccc(C(=O)NC2CCCc3c2cnn3-c2cccc(C)c2C)c(OC)n1 (stereo unspecified) 47.8%
